# Test results reported in PMC7862700, “An all-to-all approach to the identification of sequence-specific readers for epigenetic DNA modifications on cytosine”.
# Columns and labels:
# Test in all cases: DAPPL (digital affinity profiling via proximity ligation, sequencing); 10 mM Tris-HCl pH 7.5, 50 mM NaCl, 1 mM DTT, 4% glycerol, room temperature, 30 min; GST-TFs on glutathione beads, 16-mer random dsDNA library, 0.1% formaldehyde crosslink after washing; high values mean tight binding
# FLI1 = molecular target: T1, FLI1 (Homo sapiens, UniProt Q01543 1-452); conditions: protein: recombinant; tags: N-terminal GST; dsDNA, one strand shown
# T1 sequence: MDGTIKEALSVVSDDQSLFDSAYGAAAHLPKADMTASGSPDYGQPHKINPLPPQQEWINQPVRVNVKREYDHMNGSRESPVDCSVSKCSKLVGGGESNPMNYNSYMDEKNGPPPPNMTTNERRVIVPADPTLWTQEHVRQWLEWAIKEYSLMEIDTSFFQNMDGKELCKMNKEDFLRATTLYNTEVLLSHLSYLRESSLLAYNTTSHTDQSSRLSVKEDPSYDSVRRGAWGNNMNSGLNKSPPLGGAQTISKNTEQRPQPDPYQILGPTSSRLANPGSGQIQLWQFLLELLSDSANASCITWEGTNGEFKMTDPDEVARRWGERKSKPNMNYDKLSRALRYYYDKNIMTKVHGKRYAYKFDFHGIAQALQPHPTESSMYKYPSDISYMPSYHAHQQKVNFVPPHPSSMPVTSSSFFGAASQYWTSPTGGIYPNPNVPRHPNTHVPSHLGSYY
# How it was run: (§1)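 After expression in yeast as GST fusions, human transcription factors were bound to glutathione beads, DNA-barcoded and mixed with a tag-only sample. The pools were incubated with 200 nmole of a 16-mer random double-stranded DNA library in Tris/NaCl/DTT/glycerol buffer (30 min, room temperature), washed and crosslinked with 0.1% formaldehyde. Proximity ligation with BsaI/T4 ligase ran for 1 h at 37 °C, before PCR amplification and sequencing on an Illumina NextSeq500. Binding signal is a hexamer's read frequency for a factor divided by its frequency for the tag-only sample.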
# ELK1 = molecular target: T2, ELK1 (Homo sapiens, UniProt P19419 1-428); conditions: protein: recombinant; tags: N-terminal GST; dsDNA, one strand shown
# T2 sequence: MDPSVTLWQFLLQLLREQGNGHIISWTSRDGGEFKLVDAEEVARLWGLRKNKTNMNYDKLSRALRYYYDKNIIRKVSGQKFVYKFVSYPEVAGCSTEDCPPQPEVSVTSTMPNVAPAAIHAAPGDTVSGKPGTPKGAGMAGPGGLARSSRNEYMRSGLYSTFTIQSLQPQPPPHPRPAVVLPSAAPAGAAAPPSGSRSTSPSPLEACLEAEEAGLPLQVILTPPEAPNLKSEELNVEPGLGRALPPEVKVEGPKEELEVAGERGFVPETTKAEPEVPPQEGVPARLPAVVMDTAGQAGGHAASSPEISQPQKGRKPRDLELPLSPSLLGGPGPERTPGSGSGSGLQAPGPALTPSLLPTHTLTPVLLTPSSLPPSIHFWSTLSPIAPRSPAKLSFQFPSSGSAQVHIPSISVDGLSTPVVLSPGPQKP
# How it was run: as §1
# GABPA = molecular target: T3, GABPA (Homo sapiens, UniProt Q06546 1-454); conditions: protein: recombinant; tags: N-terminal GST; dsDNA, one strand shown
# T3 sequence: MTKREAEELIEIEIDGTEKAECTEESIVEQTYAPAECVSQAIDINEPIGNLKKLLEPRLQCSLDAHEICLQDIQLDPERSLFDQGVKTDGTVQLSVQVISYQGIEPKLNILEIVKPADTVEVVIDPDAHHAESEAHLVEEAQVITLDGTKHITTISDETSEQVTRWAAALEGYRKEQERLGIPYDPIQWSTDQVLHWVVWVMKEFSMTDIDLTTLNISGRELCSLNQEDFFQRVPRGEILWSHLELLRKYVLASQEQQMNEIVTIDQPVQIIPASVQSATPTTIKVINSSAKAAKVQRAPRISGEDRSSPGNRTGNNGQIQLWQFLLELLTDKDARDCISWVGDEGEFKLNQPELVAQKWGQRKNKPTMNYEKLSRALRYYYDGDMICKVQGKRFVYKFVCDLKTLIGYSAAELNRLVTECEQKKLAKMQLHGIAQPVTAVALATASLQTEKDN
# How it was run: as §1
# ERG = molecular target: T4, ERG (Homo sapiens, UniProt P11308 1-479); conditions: protein: recombinant; tags: N-terminal GST; dsDNA, one strand shown
# T4 sequence: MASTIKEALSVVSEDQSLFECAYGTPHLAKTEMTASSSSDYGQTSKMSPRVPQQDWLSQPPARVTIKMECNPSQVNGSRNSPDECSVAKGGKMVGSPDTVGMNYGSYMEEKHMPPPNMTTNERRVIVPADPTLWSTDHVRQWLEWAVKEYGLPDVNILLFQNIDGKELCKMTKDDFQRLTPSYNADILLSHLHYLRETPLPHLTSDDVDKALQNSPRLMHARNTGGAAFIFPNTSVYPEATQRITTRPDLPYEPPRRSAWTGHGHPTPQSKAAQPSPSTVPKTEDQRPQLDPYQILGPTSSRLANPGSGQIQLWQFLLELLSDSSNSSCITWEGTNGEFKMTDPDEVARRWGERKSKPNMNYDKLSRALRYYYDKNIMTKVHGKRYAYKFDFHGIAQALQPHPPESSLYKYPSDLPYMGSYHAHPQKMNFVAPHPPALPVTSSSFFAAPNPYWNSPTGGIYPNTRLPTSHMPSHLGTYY
# How it was run: as §1
# ELF1 = ELF1 (Homo sapiens, UniProt P32519 1-619); conditions: protein: recombinant; tags: N-terminal GST; dsDNA, one strand shown
# Sequence of ELF1 (P32519 whole entry): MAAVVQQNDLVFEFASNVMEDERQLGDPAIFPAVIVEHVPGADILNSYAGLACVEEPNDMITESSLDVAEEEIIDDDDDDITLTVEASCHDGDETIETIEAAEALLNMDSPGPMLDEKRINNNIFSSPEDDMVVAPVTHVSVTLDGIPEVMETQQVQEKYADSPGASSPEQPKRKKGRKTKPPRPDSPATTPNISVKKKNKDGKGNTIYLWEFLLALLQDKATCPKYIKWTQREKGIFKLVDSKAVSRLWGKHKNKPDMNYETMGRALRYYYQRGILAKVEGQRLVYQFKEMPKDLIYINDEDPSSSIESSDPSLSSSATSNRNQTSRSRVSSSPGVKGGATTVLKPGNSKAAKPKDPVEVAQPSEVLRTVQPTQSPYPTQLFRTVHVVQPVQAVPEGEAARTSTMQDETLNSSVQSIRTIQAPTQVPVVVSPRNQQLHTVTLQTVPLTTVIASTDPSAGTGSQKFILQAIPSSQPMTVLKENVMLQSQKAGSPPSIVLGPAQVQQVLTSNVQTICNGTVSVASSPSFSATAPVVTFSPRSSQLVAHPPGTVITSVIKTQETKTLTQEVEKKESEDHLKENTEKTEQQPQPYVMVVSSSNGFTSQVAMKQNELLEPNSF
# How it was run: as §1
# EHF = molecular target: T5, EHF (Homo sapiens, UniProt Q9NZC4 1-300); conditions: protein: recombinant; tags: N-terminal GST; dsDNA, one strand shown
# T5 sequence: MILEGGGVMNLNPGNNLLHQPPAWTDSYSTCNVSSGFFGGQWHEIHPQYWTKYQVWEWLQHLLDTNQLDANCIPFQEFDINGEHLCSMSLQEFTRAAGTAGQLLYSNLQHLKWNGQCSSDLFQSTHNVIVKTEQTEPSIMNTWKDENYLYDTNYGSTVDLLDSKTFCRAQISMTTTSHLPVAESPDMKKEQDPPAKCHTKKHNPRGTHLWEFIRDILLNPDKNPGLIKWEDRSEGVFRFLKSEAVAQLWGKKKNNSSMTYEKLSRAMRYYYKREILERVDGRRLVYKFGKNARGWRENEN
# How it was run: as §1
# SPI1 = SPI1 (Homo sapiens, UniProt P17947 1-270); conditions: protein: recombinant; tags: N-terminal GST; dsDNA, one strand shown
# How it was run: as §1
# SPIB = SPIB (Homo sapiens, UniProt Q01892 1-262); conditions: protein: recombinant; tags: N-terminal GST; dsDNA, one strand shown
# Sequence of SPIB (Q01892 whole entry): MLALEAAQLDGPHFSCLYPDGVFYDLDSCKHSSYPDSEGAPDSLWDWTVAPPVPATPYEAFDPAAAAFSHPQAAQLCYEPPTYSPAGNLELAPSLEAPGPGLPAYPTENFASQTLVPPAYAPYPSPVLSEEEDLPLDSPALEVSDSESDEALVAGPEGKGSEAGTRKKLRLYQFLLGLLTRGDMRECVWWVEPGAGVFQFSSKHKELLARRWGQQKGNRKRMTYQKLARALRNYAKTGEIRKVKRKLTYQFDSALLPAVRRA
# How it was run: as §1
# ELK3 = molecular target: T6, ELK3 (Homo sapiens, UniProt P41970 1-407); conditions: protein: recombinant; tags: N-terminal GST; dsDNA, one strand shown
# T6 sequence: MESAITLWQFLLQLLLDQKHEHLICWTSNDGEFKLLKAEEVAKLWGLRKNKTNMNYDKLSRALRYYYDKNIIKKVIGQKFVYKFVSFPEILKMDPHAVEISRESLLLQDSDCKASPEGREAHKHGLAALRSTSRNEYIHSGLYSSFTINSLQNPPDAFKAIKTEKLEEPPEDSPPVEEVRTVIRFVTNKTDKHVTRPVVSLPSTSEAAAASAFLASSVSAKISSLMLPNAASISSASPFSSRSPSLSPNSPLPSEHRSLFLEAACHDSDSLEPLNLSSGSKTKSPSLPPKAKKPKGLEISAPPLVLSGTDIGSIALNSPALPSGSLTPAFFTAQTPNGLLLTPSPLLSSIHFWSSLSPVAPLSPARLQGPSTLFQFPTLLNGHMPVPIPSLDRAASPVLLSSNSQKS
# How it was run: as §1
# FEV = molecular target: T7, FEV (Homo sapiens, UniProt Q99581 1-238); conditions: protein: recombinant; tags: N-terminal GST; dsDNA, one strand shown
# T7 sequence: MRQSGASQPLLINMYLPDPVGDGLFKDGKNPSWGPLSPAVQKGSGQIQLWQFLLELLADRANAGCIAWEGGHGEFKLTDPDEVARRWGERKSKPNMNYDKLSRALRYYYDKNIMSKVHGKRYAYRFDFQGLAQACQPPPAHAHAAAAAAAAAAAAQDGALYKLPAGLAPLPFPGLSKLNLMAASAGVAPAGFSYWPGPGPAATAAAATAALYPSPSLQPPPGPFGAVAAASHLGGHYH
# How it was run: as §1
# ETV5 = ETV5 (Homo sapiens, UniProt P41161 1-510); conditions: protein: recombinant; tags: N-terminal GST; dsDNA, one strand shown
# Sequence of ETV5 (P41161 whole entry): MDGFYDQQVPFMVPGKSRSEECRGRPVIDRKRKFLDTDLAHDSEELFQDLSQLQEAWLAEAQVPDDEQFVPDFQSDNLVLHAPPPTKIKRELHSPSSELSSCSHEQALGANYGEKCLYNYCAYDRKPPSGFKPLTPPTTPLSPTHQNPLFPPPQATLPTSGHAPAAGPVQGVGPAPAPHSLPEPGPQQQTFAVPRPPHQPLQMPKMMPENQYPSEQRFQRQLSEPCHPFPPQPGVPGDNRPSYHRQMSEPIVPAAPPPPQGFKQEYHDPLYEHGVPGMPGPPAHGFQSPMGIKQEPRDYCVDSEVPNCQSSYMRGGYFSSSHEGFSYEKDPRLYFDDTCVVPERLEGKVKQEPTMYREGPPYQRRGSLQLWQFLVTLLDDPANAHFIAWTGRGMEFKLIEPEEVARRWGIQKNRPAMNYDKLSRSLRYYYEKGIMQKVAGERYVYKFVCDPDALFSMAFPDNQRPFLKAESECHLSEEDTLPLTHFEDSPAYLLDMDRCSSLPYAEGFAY
# How it was run: as §1
# HSF1 = HSF1 (Homo sapiens, UniProt Q00613 1-529); conditions: protein: recombinant; tags: N-terminal GST; chain copies: 3; dsDNA, one strand shown
# Sequence of HSF1 (Q00613 whole entry): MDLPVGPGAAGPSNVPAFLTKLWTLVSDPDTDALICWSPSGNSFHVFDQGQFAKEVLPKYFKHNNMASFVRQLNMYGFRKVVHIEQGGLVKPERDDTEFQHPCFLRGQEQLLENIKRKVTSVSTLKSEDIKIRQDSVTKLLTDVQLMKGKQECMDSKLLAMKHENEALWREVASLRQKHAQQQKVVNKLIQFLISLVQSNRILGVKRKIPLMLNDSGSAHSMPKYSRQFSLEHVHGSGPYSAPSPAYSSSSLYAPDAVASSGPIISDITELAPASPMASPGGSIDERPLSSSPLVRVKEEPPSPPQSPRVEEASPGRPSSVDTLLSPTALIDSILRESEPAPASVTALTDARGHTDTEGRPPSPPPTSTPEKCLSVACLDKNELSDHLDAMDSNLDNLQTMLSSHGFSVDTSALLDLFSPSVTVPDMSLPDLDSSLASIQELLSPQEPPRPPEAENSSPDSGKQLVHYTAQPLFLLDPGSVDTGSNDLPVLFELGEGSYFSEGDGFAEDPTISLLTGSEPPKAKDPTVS
# How it was run: as §1
# SPIC = molecular target: T8, SPIC (Homo sapiens, UniProt Q8N5J4 1-248); conditions: protein: recombinant; tags: N-terminal GST; dsDNA, one strand shown
# T8 sequence: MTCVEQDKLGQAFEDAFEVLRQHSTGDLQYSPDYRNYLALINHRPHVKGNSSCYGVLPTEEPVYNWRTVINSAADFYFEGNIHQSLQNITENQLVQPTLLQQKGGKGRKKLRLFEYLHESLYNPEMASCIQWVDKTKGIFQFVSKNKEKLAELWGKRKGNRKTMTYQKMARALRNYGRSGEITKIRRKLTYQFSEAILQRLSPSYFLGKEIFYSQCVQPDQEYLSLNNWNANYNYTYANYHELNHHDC
# How it was run: as §1
# ELF4 = ELF4 (Homo sapiens, UniProt Q99607 1-663); conditions: protein: recombinant; tags: N-terminal GST; dsDNA, one strand shown
# Sequence of ELF4 (Q99607 whole entry): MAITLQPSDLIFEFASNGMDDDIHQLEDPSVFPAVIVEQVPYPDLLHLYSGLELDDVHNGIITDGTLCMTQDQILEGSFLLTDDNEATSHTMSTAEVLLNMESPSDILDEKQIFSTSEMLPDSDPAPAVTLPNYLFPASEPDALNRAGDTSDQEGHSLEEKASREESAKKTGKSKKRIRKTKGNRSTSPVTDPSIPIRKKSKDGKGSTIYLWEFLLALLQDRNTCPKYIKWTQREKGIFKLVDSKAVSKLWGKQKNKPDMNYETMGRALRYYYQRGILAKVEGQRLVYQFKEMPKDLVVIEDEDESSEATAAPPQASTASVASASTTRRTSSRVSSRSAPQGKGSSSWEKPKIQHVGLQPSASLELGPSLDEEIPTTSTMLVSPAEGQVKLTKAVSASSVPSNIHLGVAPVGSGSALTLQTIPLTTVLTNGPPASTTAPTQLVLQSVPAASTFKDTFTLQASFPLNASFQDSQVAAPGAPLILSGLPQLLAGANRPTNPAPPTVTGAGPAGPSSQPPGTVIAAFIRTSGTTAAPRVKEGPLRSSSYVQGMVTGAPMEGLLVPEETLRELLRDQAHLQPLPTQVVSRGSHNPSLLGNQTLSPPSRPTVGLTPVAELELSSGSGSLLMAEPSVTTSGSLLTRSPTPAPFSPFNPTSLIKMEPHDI
# How it was run: as §1
# ELK4 = molecular target: T9, ELK4 (Homo sapiens, UniProt P28324-2 1-405); conditions: protein: recombinant; tags: N-terminal GST; dsDNA, one strand shown
# T9 sequence: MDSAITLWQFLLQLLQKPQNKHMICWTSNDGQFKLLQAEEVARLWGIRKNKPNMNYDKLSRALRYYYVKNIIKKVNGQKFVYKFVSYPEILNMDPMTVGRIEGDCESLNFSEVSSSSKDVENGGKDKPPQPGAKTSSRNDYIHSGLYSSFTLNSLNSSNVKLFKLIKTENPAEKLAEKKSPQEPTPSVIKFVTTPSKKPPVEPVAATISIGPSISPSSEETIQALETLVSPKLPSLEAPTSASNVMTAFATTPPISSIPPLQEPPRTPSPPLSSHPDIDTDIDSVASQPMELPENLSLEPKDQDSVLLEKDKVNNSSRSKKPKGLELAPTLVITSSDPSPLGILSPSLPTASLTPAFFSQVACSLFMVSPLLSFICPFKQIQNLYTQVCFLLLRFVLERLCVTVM
# How it was run: as §1
# ETV2 = molecular target: T10, ETV2 (Homo sapiens, UniProt O00321 1-342); conditions: protein: recombinant; tags: N-terminal GST; dsDNA, one strand shown
# T10 sequence: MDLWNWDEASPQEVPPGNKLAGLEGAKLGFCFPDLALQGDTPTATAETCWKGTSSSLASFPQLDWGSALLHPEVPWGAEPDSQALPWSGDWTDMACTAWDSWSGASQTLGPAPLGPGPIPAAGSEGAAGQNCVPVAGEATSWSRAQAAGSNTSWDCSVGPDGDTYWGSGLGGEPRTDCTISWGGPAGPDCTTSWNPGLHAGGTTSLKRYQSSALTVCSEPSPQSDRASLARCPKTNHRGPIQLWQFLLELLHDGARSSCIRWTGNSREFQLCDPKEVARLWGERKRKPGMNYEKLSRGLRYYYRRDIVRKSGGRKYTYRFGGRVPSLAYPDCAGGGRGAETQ
# How it was run: as §1
# ELF3 = molecular target: T11, ELF3 (Homo sapiens, UniProt P78545 1-371); conditions: protein: recombinant; tags: N-terminal GST; dsDNA, one strand shown
# T11 sequence: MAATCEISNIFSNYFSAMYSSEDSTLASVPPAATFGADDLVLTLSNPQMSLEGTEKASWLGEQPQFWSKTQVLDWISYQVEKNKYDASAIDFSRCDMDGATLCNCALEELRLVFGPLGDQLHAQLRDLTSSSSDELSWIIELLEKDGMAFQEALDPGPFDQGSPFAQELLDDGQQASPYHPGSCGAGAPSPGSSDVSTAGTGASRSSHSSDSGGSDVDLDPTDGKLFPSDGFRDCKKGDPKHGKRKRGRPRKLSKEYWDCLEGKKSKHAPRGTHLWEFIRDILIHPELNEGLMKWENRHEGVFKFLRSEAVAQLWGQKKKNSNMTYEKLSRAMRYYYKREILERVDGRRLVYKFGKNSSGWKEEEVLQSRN
# How it was run: as §1
# CRX = CRX (Homo sapiens, UniProt O43186 1-299); conditions: protein: recombinant; tags: N-terminal GST; dsDNA, one strand shown
# Sequence of CRX (O43186 whole entry): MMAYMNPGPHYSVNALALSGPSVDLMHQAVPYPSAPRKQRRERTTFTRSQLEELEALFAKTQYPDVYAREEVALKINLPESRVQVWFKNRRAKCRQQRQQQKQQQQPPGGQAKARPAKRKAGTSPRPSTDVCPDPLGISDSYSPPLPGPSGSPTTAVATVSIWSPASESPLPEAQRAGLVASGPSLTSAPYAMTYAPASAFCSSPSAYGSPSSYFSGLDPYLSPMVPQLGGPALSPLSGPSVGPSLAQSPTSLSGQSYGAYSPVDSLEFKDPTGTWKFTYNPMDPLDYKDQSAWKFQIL
# How it was run: as §1
# ETV1 = ETV1 (Homo sapiens, UniProt P50549 1-477); conditions: protein: recombinant; tags: N-terminal GST; dsDNA, one strand shown
# Sequence of ETV1 (P50549 whole entry): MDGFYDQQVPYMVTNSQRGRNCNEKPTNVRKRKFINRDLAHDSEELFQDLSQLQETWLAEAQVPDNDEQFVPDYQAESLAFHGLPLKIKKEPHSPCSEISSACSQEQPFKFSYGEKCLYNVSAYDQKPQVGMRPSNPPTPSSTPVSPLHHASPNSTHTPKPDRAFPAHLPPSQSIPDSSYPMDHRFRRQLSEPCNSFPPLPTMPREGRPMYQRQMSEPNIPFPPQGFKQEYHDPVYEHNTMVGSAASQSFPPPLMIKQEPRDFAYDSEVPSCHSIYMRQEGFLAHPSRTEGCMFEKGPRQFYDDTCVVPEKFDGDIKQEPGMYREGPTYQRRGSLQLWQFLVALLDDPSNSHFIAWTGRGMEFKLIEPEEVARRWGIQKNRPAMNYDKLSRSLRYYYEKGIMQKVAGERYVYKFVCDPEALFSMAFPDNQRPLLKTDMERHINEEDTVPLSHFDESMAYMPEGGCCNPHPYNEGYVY
# How it was run: as §1
sequence,measurement,setting,value
CCTTCC,binding signal,FLI1,"2.45 fold enrichment (6-mer frequency, TF over GST control)"
same,binding signal,ELK1,"2.68 fold enrichment (6-mer frequency, TF over GST control)"
same,binding signal,GABPA,"2.22 fold enrichment (6-mer frequency, TF over GST control)"
same,binding signal,ERG,"3.03 fold enrichment (6-mer frequency, TF over GST control)"
same,binding signal,ELF1,"2.39 fold enrichment (6-mer frequency, TF over GST control)"
same,binding signal,EHF,"2.75 fold enrichment (6-mer frequency, TF over GST control)"
same,binding signal,SPI1,"2.48 fold enrichment (6-mer frequency, TF over GST control)"
same,binding signal,SPIB,"2.75 fold enrichment (6-mer frequency, TF over GST control)"
same,binding signal,ELK3,"2.47 fold enrichment (6-mer frequency, TF over GST control)"
same,binding signal,FEV,"2.78 fold enrichment (6-mer frequency, TF over GST control)"
same,binding signal,ETV5,"2.73 fold enrichment (6-mer frequency, TF over GST control)"
same,binding signal,HSF1,"1.81 fold enrichment (6-mer frequency, TF over GST control)"
same,binding signal,SPIC,"2.36 fold enrichment (6-mer frequency, TF over GST control)"
same,binding signal,ELF4,"2.5 fold enrichment (6-mer frequency, TF over GST control)"
same,binding signal,ELK4,"2.19 fold enrichment (6-mer frequency, TF over GST control)"
same,binding signal,ETV2,"2.51 fold enrichment (6-mer frequency, TF over GST control)"
same,binding signal,ELF3,"2.27 fold enrichment (6-mer frequency, TF over GST control)"
same,binding signal,CRX,"1.26 fold enrichment (6-mer frequency, TF over GST control)"
same,binding signal,ETV1,"2.55 fold enrichment (6-mer frequency, TF over GST control)"
